FLuc modulator = counter-screen for miR-21 project: firefly luciferase inhibitors or activators | P08659 | purified FLuc, Km substrates, luminescence inhibition | Potency, µM (titrated, usually from 57.5 µM), hits mostly inhibitors | 6.9% of 360,000 active | AID 588342; note: nearly all actives have a fitted effect of over 55% in size
Target sequence (P08659 whole entry, looked up): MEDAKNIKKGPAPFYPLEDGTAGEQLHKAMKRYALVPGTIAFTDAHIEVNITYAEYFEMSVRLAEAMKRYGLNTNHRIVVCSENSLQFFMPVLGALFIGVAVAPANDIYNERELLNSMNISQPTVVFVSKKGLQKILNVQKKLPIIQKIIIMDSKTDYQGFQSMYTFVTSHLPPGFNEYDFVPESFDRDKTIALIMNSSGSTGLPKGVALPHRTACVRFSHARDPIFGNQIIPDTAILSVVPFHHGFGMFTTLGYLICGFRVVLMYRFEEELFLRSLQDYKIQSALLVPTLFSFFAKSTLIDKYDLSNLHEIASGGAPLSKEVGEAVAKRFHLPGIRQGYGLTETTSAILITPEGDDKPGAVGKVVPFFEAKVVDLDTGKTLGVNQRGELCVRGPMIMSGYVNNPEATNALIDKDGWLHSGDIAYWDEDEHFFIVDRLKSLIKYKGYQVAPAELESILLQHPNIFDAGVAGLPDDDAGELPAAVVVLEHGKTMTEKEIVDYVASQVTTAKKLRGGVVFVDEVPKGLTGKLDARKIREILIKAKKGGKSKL
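Biochemical qHTS of compounds, final roughly 60 µM downward over six points, against 10 nM purified firefly luciferase using Km concentrations of substrates (10 uM D-luciferin, 10 uM ATP) in Tris acetate pH 7.5 buffer; luminescence output.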
NPC1 promoter act = NPC1 promoter activation; Huh7 NPC1 promoter luciferase reporter, 24 h; Potency, µM (top dose mostly 9.22 µM), usual class: activators; 2.4% of 320,000 active; note: nearly all actives have a fitted effect of over 60% in size
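Stably transfected Huh7 (NPC1 promoter→luciferase), 1500 cells/well in Opti-MEM + 10% FBS, 2 h settle, then compound 24 h at 37 °C. Luminescence after 10 min with Amplite reagent.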
SMN2 splice up = enhancers of SMN2 splice variant expression. HEK293 SMN2-luciferase splicing reporter, luminescence, 30-36 h. Potency, µM (top dose mostly 46.1 µM), most hits filed as activators. 2.8% of 210,000 active. AID 1458; note: nearly all actives have a fitted effect of over 55% in size
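HEK293 cells carry an SMN2 […]–luciferase reporter in which exon 7 inclusion puts luciferase in frame. Cells were plated 10-12 h before compound addition, then incubated 30-36 h at 37C. ONE-Glo luminescence was read; sodium butyrate at 4.5 mM final served as control.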
ELG1 repair inh = ELG1-dependent DNA repair inhibition | HEK293T ELG1-luciferase reporter, luminescence, 16 h; DNA damage induced by 5-fluorouridine | Potency, µM (top dose mostly 46.1 µM), hits mostly inhibitors | 2.3% of 330,000 active; note: nearly all actives have a fitted effect of over 55% in size
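Cells (2,000 per well) received 5-fluorouridine plus test compound or DMSO and were incubated 16 hr at 37 °C, 5% CO2. Luciferase activity was read by luminescence 30 min after ONE-Glo addition; signal suppression marked inhibition of damage-induced ELG1 function.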
ELG1 genotox = genotoxicity induction in ELG1-luciferase HEK293T cells. HEK293T ELG1-luciferase reporter, luminescence, 16 h. 1.3% of 330,000 active. Potency, µM (series often up to 46 µM), usual class: activators. AID 504466; note: nearly all actives have a fitted effect of over 60% in size
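DMSO vehicle served as control against compound-treated ELG1-luciferase HEK293T cells; exposure lasted 16 hr at 37 °C and 5% CO2, followed by ONE-Glo luminescence detection after 30 min.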
Rab9 prom act = activates the Rab9 promoter; Huh7 Rab9 promoter-luciferase reporter, luminescence, 24 h; Potency, µM (doses to about 9.22 µM), usual class: activators; 2.8% of 320,000 active; note: nearly all actives have a fitted effect of over 60% in size
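Huh7 cells stably carrying Rab9 promoter–luciferase reporter, plated 1500 cells/well, compound added after 2 h and incubated 24 h at 37 °C; luciferase luminescence then read after 10 min with detection reagent.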
Hits are given with their value; i = inactive; ? = inconclusive; nt = not tested or not shown; [ ] = another dose, or the depositor's remark. Rows were chosen to be rich in hits. Some 9.2% of all compounds tested hit in one or more screens of this group. Calls come from the whole dose curve; as a rule, active = well fitted curve in the direction sought with a large enough effect; inconclusive = small, poorly fitted or top-dose-only effect, or another doubt; inactive = no such curve, though single readings can be large; an effect the other way counts as inactive or inconclusive.

SMILES | FLuc modulator | NPC1 promoter act | SMN2 splice up | ELG1 repair inh | ELG1 genotox | Rab9 prom act
O=C(CSc1ccc(Cl)cc1)NNC(=O)c1cccnc1 | i | i | i | i | i | i
CC1CCN(Cc2nnc(-c3cccc(Br)c3)o2)CC1 | ? | i | nt | ? | i | ?
O=C(CSc1nccc(=O)[nH]1)Nc1ccc2c(c1)OCCO2 | 11µM | 2.2µM | nt | ? | 15µM | 2.2µM
Clc1ccc(-c2csc(N/N=C/c3cccnc3)n2)c(Cl)c1 | i | i | i | i | i | i
O=c1[nH]c(-c2cccnc2)nc2ccccc12 | i | i | i | i | i | i
O=C(c1ccc(CNS(=O)(=O)c2ccc(Br)cc2)cc1)N1CCCC1 | i | i | nt | i | i | i
CNC(=S)N/N=C/c1c(C(=O)OC)cnn1-c1ccc(F)cc1F | i | i | nt | ? | i | i
COc1ccc(OC)c(N=c2oc3cc(O)ccc3cc2C(N)=O)c1 | 21µM | i | i | ? | i | i
C/C=C/C(=O)Nc1nnc(C2CCCCC2)s1 | 27µM | i | nt | i | i | i
CC(C)(c1ccccc1)c1ccc(OCc2ccc(C(=O)O)o2)cc1 | 27µM | 2.8µM | nt | ? | ? | 1.1µM
O=C(/C=C/c1ccccc1Cl)NC(=S)Nc1ccccc1C(=O)NC1CCCCC1 | 17µM | i | i | i | i | ?
O=C(COC(=O)/C=C/c1ccccc1)NCCc1ccc(F)cc1 | nt | nt | nt | i | i | nt
Cc1cc(=O)oc2cc(OCC(=O)N3CCN(c4ccccc4)CC3)c(Cl)cc12 | 19µM | i | nt | i | i | i
CC(C)(C)OC(=O)NCCCCCNC(=O)c1[nH]cnc1C(=O)N[C@@H](CCCCNC(=O)OC(C)(C)C)C(=O)OC(C)(C)C | i | i | nt | ? | i | i
Cc1cccc(OCC(=O)OC(C)C(=O)Nc2ccc(S(=O)(=O)N3CCCCC3)cc2)c1 (stereo unspecified) | i | i | nt | i | i | i
O=C1[C@@H]2CSCN2C(=O)CN1Cc1c(F)cccc1Cl | i | i | nt | i | i | i
Cc1ccc(SCC(=O)OC(C)C(=O)Nc2ccc(S(N)(=O)=O)cc2)cc1C (stereo unspecified) | i | i | nt | i | i | i
O=c1c2ccccc2nc(/C=C/c2ccc([N+](=O)[O-])cc2)n1CCCO | i | i | i | 18.4µM | i | i
CCC(C(=O)Nc1ccccc1OC)n1c(C(=O)OC)cc2sc(Cl)cc21 (stereo unspecified) | i | nt | i | nt | nt | nt
Cc1cc(Cl)ccc1OCC(=O)Nc1cccnc1 | 13µM | i | nt | ? | ? | i
COC(=O)CN1C(=O)S/C(=C/c2ccc(N3CCCCC3)o2)C1=O | 19µM | i | i | ? | i | ?
O=[N+]([O-])c1ccc(Cl)c(S(=O)(=O)NCCc2ccccn2)c1 | nt | nt | nt | i | i | nt
CCN(CC)CCCNC(=O)CCc1c(C)nc2c(c1C)c(=O)n(C)c(=O)n2C | i | nt | i | nt | nt | nt
COc1ccc(C(=O)NCCN2C(=O)S/C(=C\c3cccnc3)C2=O)cc1[N+](=O)[O-] | ? | i | nt | i | i | i
Cn1cccc1CNC(=O)Nc1ccc(Cl)c(Cl)c1 | 8.5µM | 4µM | ? | ? | ? | 3.2µM
SMILES | FLuc modulator | NPC1 promoter act | SMN2 splice up | ELG1 repair inh | ELG1 genotox | Rab9 prom act
CNc1ccccc1C(C)(C)c1cc(-c2cccc(OC)c2)no1 | i | i | i | 1.5µM | i | i
COc1ccc(OC)c(-c2csc(NC(=O)c3ccc(F)cc3)n2)c1 | 11µM | ? | nt | ? | i | i
O=C(NC1=NCCS1)c1csc2ccccc12 | i[2.3 µM] | 2.24µM | 11.2µM | ? | ? | 1.58µM
O=C(NC1CCCCCC1)C(=O)NC1CC1 | i | i | nt | i | i | i
Cc1ccc(S(=O)(=O)NCc2ccccc2)cc1C(=O)NC(C)c1ccc(S(N)(=O)=O)cc1 (stereo unspecified) | i | i | nt | i | i | i
COc1cc(C(=O)ONC(=O)c2ccc(OC(F)F)cc2)cc(OC)c1OC | i | i | nt | i | i | i
O=C(O)Cc1ccc(NC(=O)c2ccc(Cl)c(Cl)c2)cc1 | 8.5µM | i | i | i | i | i
Nc1ccc(-c2nc3ncccc3o2)c(O)c1 | 12µM | 2.82µM | nt | ? | ? | 3.98µM
CCOC(=O)CN1C(=O)S/C(=C/c2ccc(N3CCCCC3)o2)C1=O | ? | i | i | i | i | i
COc1ccc(NC(=O)CS(=O)(=O)c2cccc(Cl)c2)cc1 | i | i | nt | i | i | i
Nc1ccccc1NC(=O)NC(=O)c1ccccc1 | 11µM | ? | nt | ? | ? | 2.2µM
O=C(OCC(=O)N1CCC(Cc2ccccc2)CC1)c1ccc[nH]c1=O | i | i | i | i | i | i
COc1ccc(Nc2nc3ccccc3nc2NS(=O)(=O)c2ccc(Cl)cc2)cc1OC | 6.7µM | nt | i | nt | nt | nt
Clc1ccc(C2=NNC(=NCc3ccccc3)SC2)cc1 | 17µM | ? | i | ? | i | ?
CC(=O)Nc1cc2ccccc2oc1=O | i | i | i | i | i | i
C=CCC[C@H](Cc1ccc(F)cc1)C(=O)OC[C@H](Cc1c[nH]c2ccccc12)NC(=O)[C@@H](CC=C)CC(=O)NCCO | nt | nt | nt | 20.6µM | i | nt
O=C(OCC(=O)N1CCCC1=O)c1ncc(Cl)c(Cl)c1Cl | i | i | nt | i | i | i
COc1cc2ccccc2cc1C(=O)Nc1ccc(Br)cn1 | ? | 1.6µM | nt | ? | ? | 1.8µM
Cc1ccc(NC(=O)CSc2nc(=O)n(Cc3ccco3)c3c2CCC3)cc1F | i | nt | nt | nt | nt | nt
Cc1cc[n+](CC(=O)c2cc3ccccc3oc2=O)cc1 | 24µM | i | i | ? | i | i
O=C(Nc1ccc(F)cc1)Nc1csc2c1CCCC2 | ? | nt | i | nt | nt | nt
Cc1cc(C)c2nc(N3CCC(C(=O)N4CCN(C(=O)c5ccco5)CC4)CC3)sc2c1 | ? | i | i | 16µM | i | i
N#Cc1cccc(NC(=O)COC(=O)c2cc(S(=O)(=O)Nc3ccccc3Cl)ccc2O)c1 | nt | nt | nt | ? | i | nt
CN(C)c1nc(OCCNC(=O)Nc2ccc(Cl)cc2)nc(N(C)C)n1 | i | i | i | 7.3µM | i | i
CC(=O)Oc1ccc(/C=C2/Oc3ccccc3C2=O)cc1 | 3.8µM | i | nt | ? | ? | i
Cc1cccc(C)c1OCC(=O)Nc1ccc(NC(=O)c2ccco2)cc1 | i | i | nt | i | i | i
O=c1oc2c(CN3CCCCC3)c(O)ccc2cc1-c1nc2ccccc2[nH]1 | 9.5µM | i | nt | ? | ? | ?
CC(C)N1C(=S)N(Cc2ccco2)C(=O)C1CC(=O)Nc1ccccc1 (stereo unspecified) | i | i | i | ? | i | i
Cc1cc(C(=O)Nc2ccccc2C(=O)O)ccc1NC(=O)COc1cccc([N+](=O)[O-])c1 | 24µM | i | nt | i | i | i

Screening data deposited in PubChem by National Center for Advancing Translational Sciences (NCATS).
